Hit rate of the full screen: of about 5,500 compounds, about 2,000 (36%) were called active. About 18% were inconclusive and are not listed. Rule as the data show it: active = normalized growth mostly below about 0.91 (no sharp cut-off); inconclusive = no clear call, values can overlap the other calls; inactive = mostly above about 0.92. The list shows a part of the results.
Experiment: chemical genetic growth profiling, strain panel (AID 1159580);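 also: tested at 20 µM; growth read once vehicle control cultures reached saturation at 30 °C; 1 = growth at the plate median or of vehicle wells; lower values mean less growth of the strain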
Details: growth OD

Measured: normalized growth

CC(=O)O[C@H]1CC[C@@]2(C)C(=CCC3C2CC[C@@]2(C)C3CC[C@@H]2C(C)CCCC(C)C)C1 (stereo partly drawn)
inactive: S. cerevisiae deletion strains, locus YJR066W, strain TOR1, stronger effect = lower value 0.96 | S. cerevisiae deletion strains, locus YKL009W, strain mrt4, stronger effect = lower value 1.05 | S. cerevisiae deletion strains, locus YKL068W, stronger effect = lower value 1 | S. cerevisiae deletion strains, locus YKL085W, strain MDH1 (second series), stronger effect = lower value 1.01 | S. cerevisiae deletion strains, locus YKL085W, strain MDH1, stronger effect = lower value 1.01 | S. cerevisiae deletion strains, locus YKL160W, strain elf1, stronger effect = lower value 0.997 | S. cerevisiae deletion strains, locus YKL190W, strain CNB1, stronger effect = lower value 1.01 | S. cerevisiae deletion strains, locus YKR001C, strain vps1, stronger effect = lower value 1.06 | S. cerevisiae deletion strains, locus YKR026C, strain gcn3, stronger effect = lower value 0.991 | S. cerevisiae deletion strains, locus YKR091W, strain srl3, stronger effect = lower value 0.998 | S. cerevisiae deletion strains, locus YLL001W, strain dnm1, stronger effect = lower value 0.997 | S. cerevisiae deletion strains, locus YLL026W, stronger effect = lower value 0.995 | S. cerevisiae deletion strains, locus YLL041C, strain sdh2, stronger effect = lower value 0.995 | S. cerevisiae deletion strains, locus YLR027C, strain aat2, stronger effect = lower value 0.979 | S. cerevisiae deletion strains, locus YLR039C, strain RIC1, stronger effect = lower value 1.08 | S. cerevisiae deletion strains, locus YLR058C, strain SHM2, stronger effect = lower value 1.01 | S. cerevisiae deletion strains, locus YLR102C, strain apc9, stronger effect = lower value 1.01 | S. cerevisiae deletion strains, locus YLR113W, strain HOG1, stronger effect = lower value 0.95 | S. cerevisiae deletion strains, locus YLR221C, strain rsa3, stronger effect = lower value 0.979 | S. cerevisiae deletion strains, locus YLR258W, strain gsy2, stronger effect = lower value 1.01 | S. cerevisiae deletion strains, locus YLR262C, strain YPT6 (second series), stronger effect = lower value 1.01 | S. cerevisiae deletion strains, locus YLR262C, strain YPT6, stronger effect = lower value 1.14 | S. cerevisiae deletion strains, locus YLR268W, strain sec22, stronger effect = lower value 1.03 | S. cerevisiae deletion strains, locus YLR320W, strain mms22, stronger effect = lower value 0.98 | S. cerevisiae deletion strains, locus YLR330W, strain CHS5, stronger effect = lower value 1.02 | S. cerevisiae deletion strains, locus YLR342W, strain FKS1 (second series), stronger effect = lower value 1.07 | S. cerevisiae deletion strains, locus YLR342W, strain FKS1, stronger effect = lower value 0.994 | S. cerevisiae deletion strains, locus YLR357W, strain rsc2, stronger effect = lower value 0.985 | S. cerevisiae deletion strains, locus YLR370C, strain arc18, stronger effect = lower value 0.991 | S. cerevisiae deletion strains, locus YLR371W, strain rom2, stronger effect = lower value 1.02 | S. cerevisiae deletion strains, locus YLR384C, strain iki3, stronger effect = lower value 1.01 | S. cerevisiae deletion strains, locus YLR418C, strain cdc73, stronger effect = lower value 1.04 | S. cerevisiae deletion strains, locus YML016C, strain PPZ1, stronger effect = lower value 1.01 | S. cerevisiae deletion strains, locus YML032C, strain rad52, stronger effect = lower value 1.02 | S. cerevisiae deletion strains, locus YML120C, strain ndi1, stronger effect = lower value 1 | S. cerevisiae deletion strains, locus YML124C, strain tub3, stronger effect = lower value 1.02 | S. cerevisiae deletion strains, locus YMR058W, strain fet3, stronger effect = lower value 0.913 | S. cerevisiae deletion strains, locus YMR078C, strain ctf18, stronger effect = lower value 1.02 | S. cerevisiae deletion strains, locus YMR125W, strain sto1, stronger effect = lower value 0.995 | S. cerevisiae deletion strains, locus YMR129W, stronger effect = lower value 0.997 | S. cerevisiae deletion strains, locus YMR205C, strain PFK2, stronger effect = lower value 1 | S. cerevisiae deletion strains, locus YMR223W, strain ubp8, stronger effect = lower value 1.03 | S. cerevisiae deletion strains, locus YMR231W, strain pep5, stronger effect = lower value 0.965 | S. cerevisiae deletion strains, locus YMR307W, strain GAS1, stronger effect = lower value 1.03 | S. cerevisiae deletion strains, locus YNL067W, strain RPL9B, stronger effect = lower value 1.02 | S. cerevisiae deletion strains, locus YNL071W, strain lat1, stronger effect = lower value 0.999 | S. cerevisiae deletion strains, locus YNL128W, strain TEP1, stronger effect = lower value 1.02 | S. cerevisiae deletion strains, locus YNL153C, strain GIM3, stronger effect = lower value 1.02 | S. cerevisiae deletion strains, locus YNL183C, strain NPR1, stronger effect = lower value 0.906 | S. cerevisiae deletion strains, locus YNL209W, strain ssb2, stronger effect = lower value 0.999 | S. cerevisiae deletion strains, locus YNL233W, strain BNI4, stronger effect = lower value 1 | S. cerevisiae deletion strains, locus YNL248C, strain rpa49, stronger effect = lower value 1 | S. cerevisiae deletion strains, locus YNL250W, strain rad50, stronger effect = lower value 1.02 | S. cerevisiae deletion strains, locus YNL271C, strain bni1, stronger effect = lower value 1.04 | S. cerevisiae deletion strains, locus YNL298W, strain CLA4, stronger effect = lower value 1.02 | S. cerevisiae deletion strains, locus YNL307C, strain MCK1, stronger effect = lower value 1.03 | S. cerevisiae deletion strains, locus YNL322C, strain KRE1 (second series), stronger effect = lower value 0.989 | S. cerevisiae deletion strains, locus YNR049C, strain mso1, stronger effect = lower value 0.988 | S. cerevisiae deletion strains, locus YNR052C, strain pop2, stronger effect = lower value 1.02 | S. cerevisiae deletion strains, locus YOL012C, strain htz1 0.984 | S. cerevisiae deletion strains, locus YOL147C, strain pex11, stronger effect = lower value 1.02 | S. cerevisiae deletion strains, locus YOR001W, strain rrp6, stronger effect = lower value 0.974 | S. cerevisiae deletion strains, locus YOR061W, strain CKA2, stronger effect = lower value 1.01 | S. cerevisiae deletion strains, locus YOR069W, strain VPS5, stronger effect = lower value 1.01 | S. cerevisiae deletion strains, locus YOR070C, strain gyp1, stronger effect = lower value 0.989 | S. cerevisiae deletion strains, locus YOR080W, strain dia2, stronger effect = lower value 0.983 | S. cerevisiae deletion strains, locus YOR083W, strain WHI5, stronger effect = lower value 1.01 | S. cerevisiae deletion strains, locus YOR106W, strain vam3, stronger effect = lower value 1.04 | S. cerevisiae deletion strains, locus YOR136W, strain idh2, stronger effect = lower value 1.03 | S. cerevisiae deletion strains, locus YOR144C, strain elg1, stronger effect = lower value 1.02 | S. cerevisiae deletion strains, locus YOR184W, strain ser1, stronger effect = lower value 1.02 | S. cerevisiae deletion strains, locus YOR231W, strain MKK1, stronger effect = lower value 0.972 | S. cerevisiae deletion strains, locus YOR265W, strain rbl2, stronger effect = lower value 0.995 | S. cerevisiae deletion strains, locus YOR270C, strain vph1, stronger effect = lower value 1.04 | S. cerevisiae deletion strains, locus YOR290C, strain snf2, stronger effect = lower value 1 | S. cerevisiae deletion strains, locus YOR316C, strain cot1, stronger effect = lower value 1.02 | S. cerevisiae deletion strains, locus YPL051W, strain arl3, stronger effect = lower value 0.982 | S. cerevisiae deletion strains, locus YPL078C, strain atp4, stronger effect = lower value 1.01 | S. cerevisiae deletion strains, locus YPL106C, strain sse1, stronger effect = lower value 0.975 | S. cerevisiae deletion strains, locus YPL240C, strain hsp82, stronger effect = lower value 1 | S. cerevisiae deletion strains, locus YPL241C, strain CIN2, stronger effect = lower value 1.01 | S. cerevisiae deletion strains, locus YPL256C, strain CLN2, stronger effect = lower value 0.964 | S. cerevisiae deletion strains, locus YPR119W, strain clb2, stronger effect = lower value 1.01 | S. cerevisiae deletion strains, locus YPR141C, strain kar3, stronger effect = lower value 1.02 | S. cerevisiae deletion strains, locus YPR163C, strain tif3, stronger effect = lower value 1.04 | S. cerevisiae deletion strains, locus YPR167C, strain met16, stronger effect = lower value 1.03 | S. cerevisiae deletion strains, strain wtn01, stronger effect = lower value 1.04 | S. cerevisiae strains, strain wild type, stronger effect = lower value 1.01

From PubChem BioAssay AID1159580 (chemical genetic matrix, 2015)
